# Screen size: about 330,000 compounds; about 10,000 (3%) were called active. Many of the other results were omitted from the sample, so actives are more common in it than they were. Unmarked numbers belong to inactive results.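 The calls were made as follows: active = inhibition of at least 50% at 8 µM in the primary screen; inactive = the rest.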
# Target: Protein Mdm4 (Homo sapiens) + E3 ubiquitin-protein ligase Mdm2 (Homo sapiens) (UniProt O15151+Q00987)
# Assay: disruptors of Mdm2/MdmX RING complex – cell-based, luminescence, split luciferase, SaOS-2, uHTS, primary screen (AID 485346)
# Conditions: SaOS-2 split-luciferase Mdm2/MdmX complementation, at 8 µM, active compounds read high
# Chain of Protein Mdm4 (Homo sapiens) + E3 ubiquitin-protein ligase Mdm2 (Homo sapiens) (O15151 whole entry, looked up): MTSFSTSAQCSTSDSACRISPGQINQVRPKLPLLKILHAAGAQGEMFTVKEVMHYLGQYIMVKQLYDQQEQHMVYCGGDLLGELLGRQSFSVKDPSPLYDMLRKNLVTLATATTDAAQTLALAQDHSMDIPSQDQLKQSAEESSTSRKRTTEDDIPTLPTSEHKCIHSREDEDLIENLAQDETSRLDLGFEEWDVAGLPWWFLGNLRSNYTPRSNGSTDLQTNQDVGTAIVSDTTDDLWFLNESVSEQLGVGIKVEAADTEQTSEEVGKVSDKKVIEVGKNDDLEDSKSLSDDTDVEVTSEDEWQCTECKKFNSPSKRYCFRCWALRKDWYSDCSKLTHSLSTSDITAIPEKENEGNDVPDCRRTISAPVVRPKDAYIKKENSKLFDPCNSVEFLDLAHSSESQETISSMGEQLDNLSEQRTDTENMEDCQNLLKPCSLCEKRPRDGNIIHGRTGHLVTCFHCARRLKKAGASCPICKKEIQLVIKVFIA
# Chain of Protein Mdm4 (Homo sapiens) + E3 ubiquitin-protein ligase Mdm2 (Homo sapiens) (Q00987 whole entry, looked up): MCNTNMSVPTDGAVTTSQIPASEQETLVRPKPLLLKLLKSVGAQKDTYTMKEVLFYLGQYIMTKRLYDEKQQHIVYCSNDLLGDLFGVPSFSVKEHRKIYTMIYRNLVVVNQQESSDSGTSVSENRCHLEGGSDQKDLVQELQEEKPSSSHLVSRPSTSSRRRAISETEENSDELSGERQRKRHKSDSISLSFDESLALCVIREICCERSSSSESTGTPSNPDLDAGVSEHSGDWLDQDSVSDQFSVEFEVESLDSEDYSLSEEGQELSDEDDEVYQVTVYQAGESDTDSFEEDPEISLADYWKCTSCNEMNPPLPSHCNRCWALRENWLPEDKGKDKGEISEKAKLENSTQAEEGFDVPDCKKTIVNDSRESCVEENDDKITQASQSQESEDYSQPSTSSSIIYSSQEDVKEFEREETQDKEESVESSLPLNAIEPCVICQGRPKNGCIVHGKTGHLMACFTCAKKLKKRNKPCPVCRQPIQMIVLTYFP
row,SMILES,inhibition
1,CN(C)S(=O)(=O)c1ccc(C(=O)NCCN=C2NS(=O)(=O)c3ccccc32)cc1,7.98%
2,CCN1C(=O)[C@@H]2[C@@H](c3ccc(-c4ccc(OC)cc4)c(OC)c3)N3CCC[C@@]3(C(=O)OC)[C@@H]2C1=O,28.1%
3,CCOC(=O)c1ccc(NC(=O)c2nc[nH]c2C(=O)NCc2ccccc2)cc1,33.2%
4,Cc1noc(C)c1S(=O)(=O)Nc1ccc(C(=O)N2CCN(c3ccc(F)cc3)CC2)cc1,16.2%
5,CCC(c1nnnn1Cc1ccco1)N(CCc1ccccc1)Cc1cc2cccc(C)c2[nH]c1=O (stereo not given),12.5%
6,Nc1nc(CC(=O)CSc2ccc(Cl)cc2)nc(Nc2ccc(F)cc2)n1,81% (active)
7,Cc1ccc(C(=O)NN(CCC#N)C2=NS(=O)(=O)c3ccccc32)cc1,6.64%
8,CCCCn1c(N)c(N(CCOC)C(=O)c2cccc(OCc3ccccc3)c2)c(=O)[nH]c1=O,-6.7%
9,C[n+]1cc(-c2ccccc2)oc1-c1ccccc1,-21.5%
10,c1ccc2c(c1)CSc1sccc1C2=C1CCNCC1,78.5% (active)
11,Cc1cccc(-n2ncc(Cl)c(Cl)c2=O)c1,100% (active)
12,COc1ccc(/C=C2\SC(=S)N(CCC(=O)Nc3cccc(C(=O)O)c3)C2=O)cc1OC,0.635%
13,COc1ccc(NC(=O)/C(Cl)=C(/Cl)S(=O)Cc2ccc(C)cc2)cn1 (stereo not given),91.5% (active)
14,O=C(O)c1cccc(NC(=O)c2cc(-c3cccc(Cl)c3)nc3ccccc23)c1,0.449%
15,COC(=O)CCC(=O)N1CCCC(CO)(Cc2ccccc2)C1 (stereo not given),-73.8%
16,COC(=O)c1ccc(Nc2ncnc3sccc23)cc1,1.96%
17,O=C(Cc1ccc(Cl)c(Cl)c1)Nc1ccc(SC(F)F)cc1,72.9% (active)
18,Cc1c(Br)c([N+](=O)[O-])nn1CC(=O)Nc1sc2c(c1C(=O)OC(C)C)CCC(C)C2 (stereo not given),23.2%
19,O=C(C1CCC(=O)N(C2CC2)C1)N1CCN(c2ccc(Cl)cc2)CC1 (stereo not given),-4.59%
20,COc1ccc(C2C(C(C)=O)=C(O)C(=O)N2CCc2c[nH]c3ccccc23)cc1 (stereo not given),-16.3%
21,COc1ccc(CN2[C@@H](CC(=O)O)c3cc(F)ccc3S2(=O)=O)cc1,-1.99%
22,Oc1ccccc1CN1CCN(C(c2ccccc2)c2ccccc2)CC1,19.1%

row,SMILES,inhibition
1,O=C(N[C@H]1C/C=C\C(c2ccc(F)cc2)N(Cc2ccccc2)C(=O)C1)OCC1c2ccccc2-c2ccccc21 (stereo not given in full),20.2%
2,COc1ccc(-c2sc3ccccc3c2-c2ccc(OCCN3CCOCC3)cc2)cc1,28.3%
3,CCC(CC)c1nnc(NC(=O)c2nn(C)c(=O)c3ccccc23)s1,-51.8%
4,CCCCCCc1cc2cc(-c3nnc(-c4ccccc4)o3)c(=O)oc2cc1O,84.7% (active)
5,COC(=O)NC1(C(F)(F)F)NC(=O)N(C2CCCCC2)C1=O (stereo not given),-5.21%
6,COC(=O)c1ccccc1NC(=O)C1(S(=O)(=O)c2ccc(Cl)cc2)CC1,-0.27%
7,CNC1(c2nnnn2-c2c(C)cccc2C)CCOC(C)(C)C1 (stereo not given),1.22%
8,COc1ccc(N(C(=O)c2ccc(C)cc2)S(=O)(=O)c2cccs2)cc1,17.4%
9,C/C(=N\N=C(N)N)c1ccc(Cl)cc1,52% (active)
10,CCC/C(O)=C1\C(=O)CC(C)(C)CC1=Nc1ccccc1OC,17.5%
11,Oc1c(CN2CCN(c3ccc(F)cc3)CC2)cc(Cl)c2cccnc12,65% (active)
12,Cc1ccc2[nH]c3c(=O)n(Cc4ccccn4)cnc3c2c1,7.52%
13,Cc1ccc(C(=O)N/C(=C/c2ccc(-c3cccc([N+](=O)[O-])c3)o2)C(=O)NCCCN(C)C)cc1,78.3% (active)
14,CC1CCCN(CC(O)COCc2ccccc2)C1 (stereo not given),3.39%
15,CCN(CC)C(=O)Cn1cc(S(=O)(=O)CC(=O)NCc2ccc3c(c2)OCO3)c2ccccc21,15.5%
16,O=C(NNC1CC(=O)N(c2cccc(Cl)c2)C1=O)c1cccnc1 (stereo not given),14.9%
17,Cn1c2ccccc2c(=O)c2c(=O)n(Cc3ccco3)c(COc3ccccc3)nc21,33.8%
18,CCCCCOC(=O)C1=C(C)Nc2nnnn2C1c1ccc(OC)c(OC)c1OC (stereo not given),-18%
19,CC1CCCN(c2ccc(C(=O)NCCc3ccccc3)cn2)C1 (stereo not given),-61.6%
20,Cc1c(-c2ccccc2)cn2c1-c1ccc(C)n1CC2,-3.59%
21,CN(C(=O)c1cccc([N+](=O)[O-])c1)c1ccccc1C(=O)NCc1ccccc1,10.9%
22,COc1ccc(N(CC(=O)NC2CCCCCCC2)S(=O)(=O)c2c(C)nn(C)c2C)cc1,-2%

row,SMILES,inhibition
1,COC(=O)c1cc(OC)ccc1-c1ccc(OC)cc1,21.1%
2,COc1cccc2cc(C(=O)N3CCN(C(=O)c4ccccc4)CC3)c(=O)oc12,13.1%
3,COc1ccc(CC(=O)NCc2nnc(SCC(=O)Nc3ncc(C)s3)n2C)cc1,6.63%
4,O=C(NCC1(N2CCCCC2)CCCCC1)c1ccc(NS(=O)(=O)c2ccc(F)cc2)cc1,8.39%
5,CC(C(=O)N1CCN(c2ccccc2F)CC1)c1ccc([N+](=O)[O-])cc1 (stereo not given),-3.99%
6,CSc1nc(N(C)NC(=O)c2cccc(C)c2)c2ccccc2n1,63% (active)
7,CCOC(=O)Cn1c(-c2cccnc2Cl)nc2ccccc21,-0.413%
8,Cc1cccc(N2CCN(C(=O)c3cc4c(=O)[nH]c5ccccc5c4n3C)CC2)c1C,40.5%
9,Cc1ccc(CNC(=O)[C@@H](NC(=O)Cc2ccccc2)C(C)C)cc1,33.2%
10,CCCCCNC(=O)c1cccnc1SCC(=O)Nc1ccccc1OC,1.51%
11,COc1ccc(-c2nc3cc(C)ccn3c2NC2CCCCC2)cc1SC1CCCCC1,92.7% (active)
12,CCN(CC(=O)NCc1ccc(Cl)cc1)C(=O)c1c(C)noc1C,3.48%
13,Cc1ccccc1NC(=O)c1ccccc1NS(=O)(=O)c1cccc2cccnc12,11.2%
14,O=C(NNc1cc(Cl)ccc1Cl)c1cccnc1Cl,9.63%
15,Cc1ccc2c(c1)N(CCCC(=O)NCc1cccnc1)C(=O)CO2,5.4%
16,COc1ccc(CN2CN(C(C)C)CSC2=S)cc1,63.7% (active)
17,C=C(C)COc1ccc(-c2nc(N)ncc2-c2ccccc2OC)c(O)c1,17.9%
18,CC(Oc1ccc(F)cc1)C(=O)Nc1cc(S(=O)(=O)N2CCOCC2)ccc1N1CCN(C)CC1 (stereo not given),13.7%
19,Cc1ccc(C)c(C(=O)N2CCC(n3nccc3NC(=O)C3CC3)CC2)c1,13.7%
20,COc1cccc(NC(=O)CCc2nnc3ccc(N4CCC(C)CC4)nn23)c1,6.23%
21,COc1ccc(CCn2c(=N)c(C(=O)NCC3CCCO3)cc3c(=O)n4cccc(C)c4nc32)cc1OC (stereo not given),64.4% (active)
22,CC(=O)N/C(=C\c1ccccc1)C(=O)OC(C)C(=O)N(C)c1ccccc1 (stereo not given),19.3%

row,SMILES,inhibition
1,Cc1cccc(C)c1NC(=O)CSc1ccc([N+](=O)[O-])cn1,7.43%
2,O=C1C=C(c2cc(C(F)(F)F)cc(C(F)(F)F)c2)C[C@@H](c2ccc3c(c2)OCO3)C1,15.2%
3,Cc1cc(C)c2nc(N(CCN(C)C)C(=O)/C=C/c3cccs3)sc2c1,47.5%
4,CN(C)c1ccc(-c2nnc(-c3cccnc3)o2)cc1,-90.9%
5,CCc1ccc(NC(=O)N2CCc3ccccc3C2)cc1,-51.8%
6,CCN1C(=NCc2ccc(OC)cc2)N[C@@H](CCc2ccccc2)[C@H](C(=O)NCc2ccc(OC)cc2)[C@H]1C,14.2%
7,Cc1cccc(C(=O)OC(C)CN2CCN(C)CC2)c1 (stereo not given),15.4%
8,O=c1c2c3c(sc2n(CCN2CCCC2)c(=O)n1Cc1ccccc1)CCCCC3,28.5%
9,COc1ccc(-c2nnc(SC(C)C(=O)NC3CC3)o2)cc1 (stereo not given),19.9%
10,CCCCNC(=O)CSc1nc2n[nH]c(C)c2c(=N)n1-c1cccc(Cl)c1C,-6.85%
11,CC1CCN(CC(=O)Nc2nccs2)CC1,32.3%
12,Nc1nc(COC(=O)CCC(=O)c2ccc(Cl)cc2)nc(Nc2ccccc2)n1,-9.75%
13,CCCNC(=O)OC[C@H]1O[C@H](CCO/N=C/[C@@H](NS(=O)(=O)c2ccc(C)cc2)[C@H](C)/C=C/CC(=O)OC)C=C[C@@H]1Oc1ccc(OC)cc1,20.8%
14,CC(=O)c1c(OCC(=O)N(C)C2CCCCC2)ccc2c(C)cc(=O)oc12,4.3%
15,CCOc1ccc(/C=N/NC(N)=S)cc1,10.2%
16,CC(=O)Nc1ccc(Nc2nc3c(S(=O)(=O)c4ccc(C)c(C)c4)nnn3c3ccccc23)cc1,23.4%
17,NC(=O)c1ccc(Nc2ccc3nonc3c2[N+](=O)[O-])cc1,19.2%
18,COCCN(C(=O)C(C)C)c1nnc(-c2ccc(C(C)(C)C)cc2)s1,-22.5%
19,CC(Sc1nnc(CNC(=O)c2ccccc2F)n1C)C(=O)Nc1nccs1 (stereo not given),-5.88%

# — PubChem BioAssay AID485346 (Sanford-Burnham Center for Chemical Genomics, 2010)
